Screening results (PubChem)
Hits are enriched below; roughly 3.1% of the tested compounds scored in any of these assays.
Vif-A3G inh = Vif-A3G binding inhibition; Q9HC16; HeLa A3G-eYFP + Vif (tagged APOBEC3G with the HIV-1 protein that degrades it), YFP fluorescence, overnight; Potency, µM (highest dose often 46.1 µM), hits mostly inhibitors; 0.076% of 410,000 active; further: nearly all actives have a fitted effect of over 60% in size
Target sequence (Q9HC16 whole entry, looked up): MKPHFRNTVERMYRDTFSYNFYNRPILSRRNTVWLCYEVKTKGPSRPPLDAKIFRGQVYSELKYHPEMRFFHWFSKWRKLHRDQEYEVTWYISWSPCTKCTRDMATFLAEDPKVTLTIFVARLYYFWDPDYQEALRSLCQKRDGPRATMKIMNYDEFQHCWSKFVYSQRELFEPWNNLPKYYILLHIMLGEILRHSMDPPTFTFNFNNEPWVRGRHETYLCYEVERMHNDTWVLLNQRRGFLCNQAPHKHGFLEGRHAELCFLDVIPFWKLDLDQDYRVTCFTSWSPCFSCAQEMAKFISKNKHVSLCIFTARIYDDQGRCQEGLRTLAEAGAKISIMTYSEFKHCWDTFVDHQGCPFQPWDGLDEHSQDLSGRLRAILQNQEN
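Read-out is eYFP fluorescence (Ex 488/Em 500-530) from Vif-expressing HeLa A3G-eYFP cells; more signal means A3G escaped Vif-mediated degradation. Cells plated overnight, compound pinned in, incubated overnight at 37 deg C.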
TSHR antagonist = human thyrotropin receptor antagonism; 0.2% of 330,000 active; AID 504810; TSHR-expressing cells, TSH-stimulated cAMP HTRF, 2 h; active compounds read low; P16473; activity change, negative = inhibition, % at 11.5 µM;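 active means activity change below a set negative limit, meaning inhibition stronger than a set level, cut at about -70% in these data; inconclusive means activity change between two set negative limits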
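Inhibition of cAMP made by TSHR-expressing cells under TSH stimulation (4nM final, EC80; 2 h, 37 deg C) is quantified with a one-step lysis HTRF kit, anti-cAMP cryptate versus cAMP-d2.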
VDR inh = vitamin D3 receptor (human) inhibition; P11473; VDR-SRC2-3 peptide fluorescence polarization, 2 h; Potency, µM, most hits filed as inhibitors; 0.93% of 400,000 active; AID 504847
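VDR–SRC2-3 interaction, FP format. Cmpds 23 nl via pintool, brief spin, 2 h ambient incubation.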
PLK1 PBD inh = inhibitors of human PLK1 polo-box domain binding | Plk1 PBD binding of FITC phosphopeptide, fluorescence polarization | Potency, µM, usual class: inhibitors | 2.8% of 360,000 active; further: series mostly up to about 57 µM; nearly all actives have a fitted effect of over 65% in size
Vif-A3F inh = Vif-A3F binding inhibition. Potency, µM (series often up to 46.1 µM). HeLa A3F-eYFP + Vif (tagged APOBEC3F with the HIV-1 protein that degrades it), YFP fluorescence increase. 0.2% of 390,000 active. AID 602313; further: nearly all actives have a fitted effect of over 65% in size
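HeLa cells stably expressing A3F-eYFP plus Vif, plated and incubated overnight at 37 deg C, then exposed to compounds overnight at 37 deg C. Blocked degradation read as raised yellow fluorescence (Ex 488/Em 500-530).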
A number is an active result; n = inactive; u = inconclusive; x = no result given; ! = a repeat was not active. Unless noted, the call rests on the fitted dose curve; in most records, active means well fitted curve in the direction sought with a large enough effect; inconclusive means small, poorly fitted or top-dose-only effect, or another doubt; inactive means no such curve, though single readings can be large; an effect the other way counts as inactive or inconclusive.

SMILES	Vif-A3G inh	TSHR antagonist	VDR inh	PLK1 PBD inh	Vif-A3F inh
COc1ccc2cc(C(=O)C3CCCN(Cc4ccccn4)C3)ccc2c1 (configuration not stated)	n	n	n	n	28µM
OCC(CO)(CO)N=Cc1c(O)ccc2ccccc12	n	n	n	4.2µM	n
Cc1cc(C)c2c(c1)NC(C(=O)O)C1CC=CC21 (configuration not stated)	n	n	n	3µM	n
CCOC(=O)c1nc2c(=O)n(C)c(=O)n(C)c2n(C)c1=O	n	x	n	n	n
N#CC(C#N)=C(N)/C(C#N)=C/c1cc(O)c(O)c(O)c1	n	n	40µM!	n	n
Cc1cc(C)n2nc(/C(C#N)=C/c3ccccn3)c(C#N)c2n1	n	n	20µM	n	n
CCOC(=O)CSc1nc2c(sc(=S)n2-c2ccccc2)c(=O)n1-c1ccc(OC)cc1OC	n	n	u	4.7µM	n
Cc1ccc(-n2sc3ccccc3c2=O)cc1S(=O)(=O)N1CCCCC1	n	n	u	0.84µM	u
N/C(=N\OC(=O)c1cccc2ccccc12)c1ccccn1	n	n	n	n	n
COc1ccc(CNc2ccccc2C(=O)NCc2ccccc2)cc1COc1ccc(NC(C)=O)cc1	x	x	n	x	x
CCCCNc1nc(Oc2ccc(=O)n(C)n2)nc(N(C)C)n1	x	x	n	x	x
CCCCCn1c(=O)c2ccccc2n2c(=S)[nH]nc12	n	n	u	19µM	n
Cc1c(/C=C/C(=O)c2cccs2)cnn1C	n	n	u	3.4µM	n
C=C[C@@H](c1ccccc1)[C@](C)(O)C(=O)O	x	x	x	n	x
O=C1CCC(C(=O)OCc2cc(Cl)ccc2OC(F)F)N1 (configuration not stated)	n	n	u	26.7µM	x
Oc1ccc(Br)cc1C1C=C(c2ccc3c(c2)OCO3)NC(c2ccc(Br)cc2)N1 (configuration not stated)	n	x	u	x	x
CNC(=S)NNc1ccccc1[N+](=O)[O-]	n	n	71µM	n	n
COc1cc(C(C2C(=O)CC(C)(C)CC2=O)C2C(=O)CC(C)(C)CC2=O)cc(OC)c1OC	n	n	u	u	n
O=C(O)CCCCCN1C(=O)/C(=C/c2cn(-c3ccccc3)nc2-c2cccs2)SC1=S	n	x	n	27µM	u
c1ccc(Nc2cccc(Nc3ccccc3)n2)cc1	n	n	n	n	x
CCCC[C@@H](C)/C=C(C)/C=C(\C)C(=O)NC1=C[C@@](O)(/C=C/C=C/C=C/C(=O)NC2=C(O)CCC2=O)[C@@H]2O[C@@H]2C1=O	x	x	2.24µM	x	x
COc1cc(NC(=O)c2cccnc2SC)cc(OC)c1OC	n	n	n	n	n
NS(=O)(=O)c1ccc(Sc2nc3ccccc3s2)c([N+](=O)[O-])c1	n	n	n	n	n
Cc1ccccc1C(=O)Oc1ccc(Br)cc1C(=S)N1CCCC1	n	n	n	n	n
CCCCCC=CCC=CCCCCCCCC(=O)OCC	x	x	n	x	x
SMILES	Vif-A3G inh	TSHR antagonist	VDR inh	PLK1 PBD inh	Vif-A3F inh
O=C(c1ccc(Cl)c(Cl)c1)N1CCC(=O)N(C(CO)Cc2ccccc2)CC1 (configuration not stated)	n	x	u	26.7µM	n
Cc1ccc(NC(=O)c2ccc3c(c2)CCN3S(C)(=O)=O)cc1C	n	n	u	3µM	n
C[N+]12CCCC[C@@H]1CCC(=C(c1cccs1)c1cccs1)C2 (some centres not stated)	x	x	n	x	x
Cc1ccc2c(C(=O)CNc3nc(C)c(C)s3)c(C)[nH]c2c1	n	x	x	x	x
CCOc1ccccc1/C=C/c1nc2ccccc2[nH]c1=O	n	n	u	3.8µM	n
O=C1C(Cl)=C(NCCCO)C(=O)c2ccccc21	n	n	n	n	n
O=C(O)C1Nc2ccccc2C2C=CCC12 (configuration not stated)	n	x	u	x	x
CCCCC(=O)N/N=C/c1ccc(-c2ccc([N+](=O)[O-])cc2)o1	n	n	n	n	n
NC(=O)c1c(NC(=O)c2cccs2)sc2c1CCCCCC2	n	n	n	n	n
COc1ccc2c(c1)c1nnc(SC(C)C)nc1n2C	x	x	n	x	x
O=C(NCc1ccco1)C1CCCN1C(=O)Nc1cccc(Cl)c1 (configuration not stated)	n	n	n	n	n
CCc1ccc2c(c1)c(=O)c(S(=O)(=O)c1ccc(F)cc1)cn2CC(=O)Nc1ccc(C)cc1C	n	x	n	x	n
CCc1nn2c(=O)cc(COC(=O)c3ccco3)nc2s1	n	x	n	x	n
COc1ccc(-c2cnnc(N/N=C/c3ccc(C)o3)n2)cc1	n	n	45µM	6µM	n
Cc1nn(CCc2nc(-c3ccco3)cs2)c2[nH]c(=O)cc(C(F)(F)F)c12	n	n	n	11µM	n
Cc1ccc(C)c(-n2nnc(C(=O)Nc3ccc(Br)cc3)c2C)c1	n	x	n	x	n
c1ccc2c(c1)Nc1nccnc1S2	n	n	u	15µM	n
N#C/C(=C/c1ccc(F)cc1)C(N)=S	n	n	89µM	30µM	n
O=C1/C(=C/c2ccsc2)CC/C1=C\c1cccs1	x	n	n	x	x
CCOc1ccc2oc(C(=O)OCC(=O)N3C(C)CCCC3C)c(C)c2c1 (configuration not stated)	n	-79	n	n	n
O=C(COC(=O)/C=C/c1ccccc1[N+](=O)[O-])NC1CC1	n	n	70.8µM	16.8µM	n
O=S(=O)(c1ccccc1Cl)N1CCN(c2nc(-c3cccs3)nc3ccccc23)CC1	x	x	n	x	x
COc1ccc(C2/C=C\CC(NC(=O)OCC3c4ccccc4-c4ccccc43)CC(=O)N2Cc2ccccc2F)cc1 (configuration not stated)	n	n	u	29.9µM	n
COc1ccc(Cl)cc1NC(=O)COC(=O)c1cc(C)oc1C	n	x	n	n	n
C[C@@H]1C(=O)N(S(=O)(=O)c2ccc([N+](=O)[O-])cc2)[C@H]1c1ccccc1	n	x	u	x	x
SMILES	Vif-A3G inh	TSHR antagonist	VDR inh	PLK1 PBD inh	Vif-A3F inh
O=C1C=CC(=Nc2ccc3c(c2)Cc2cc(F)ccc2-3)O1	n	x	56.2µM	u	n
Cc1cc(NC(=O)CCc2nc3cccnc3n2-c2ccccc2)ccc1Br	n	x	n	x	n
O=C(Nc1sc2c(c1C(=O)O)CCCCC2)c1ccccc1	n	n	u	19µM	n
O=C(Nc1cccc(-n2cccn2)c1)C1CCCN(Cc2cc3ccccc3[nH]2)C1 (configuration not stated)	n	n	u	21µM	n
CCn1nnnc1Sc1nc(C)nc2scc(-c3ccccc3)c12	n	x	x	x	x
Cc1c(-c2nnc(SCC(=O)Nc3ccc(Br)cc3)o2)nnn1-c1ccc(F)cc1	n	x	n	x	n
O=C(CSc1nc2cccnc2n1Cc1ccccc1)N1CCCC1	n	n	u	30µM	n
CCOC(=O)c1ccc(N2C(=O)CC(C(=O)OC)=C2C)cc1	n	n	u	u	n
